Screens (PubChem BioAssay)
IEC-6 tox – counter-screen for KLF5 inhibitors: cytotoxicity in IEC-6 cells | IEC-6 cytotoxicity, luminescence viability | hit rate 0.78% among 290,000 | inhibition, % at 5 µM; in the data active = inhibition above about 22%
CSC inhib – cancer stem cell inhibition; cancer stem cell-like cells viability, luminescence; inhibition, % at 7.5 µM; hit rate 1.1% among 300,000; AID 2717; in the data active = inhibition above about 75%; inconclusive = no clear call, values can overlap the other calls; tested in HMLE shEcad cells
aSyn 5UTR inh – 5' untranslated region of α-synuclein, MLPCN primary screen; alpha-synuclein 5'UTR reporter, inhibitor activity; inhibition, % (tested at 7.5 µM); hit rate 0.82% among 300,000; in the data active = inhibition above about 60%; inconclusive = no clear call, values can overlap the other calls;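 note: H4 neuroglioblastoma cells stably carrying SNCA 5'UTR luciferase fusion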
SKKanGAS inh – inhibitors of SKKanGAS S. pyogenes growth in kanamycin (SK-promoter or general growth effect). BacTiter-Glo, 6 h. inhibition, % at 7.5 µM. hit rate 1.3% among 300,000;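 active = mean replicate score, as percent of positive control median, at least 50; inconclusive = mean below 50 but one replicate at or above 50; inactive = mean and every replicate below 50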;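 note: strain carries kanamycin resistance gene driven by streptokinase promoter and grows in 40 µg/ml kanamycin; loss of luminescence reflects streptokinase promoter inhibition or plain growth inhibition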
KLF5 inh – suppresses KLF5 promoter-driven expression; DLD-1 KLF5 promoter-luciferase reporter, luminescence; inhibition, % at 5 µM; hit rate 0.23% among 290,000; AID 1700;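 active = inhibition above a per-plate limit of that plate's mean compound inhibition plus 3 SD, cut at about 60% in these data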;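 note: higher means less KLF5 promoter-driven luciferase light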
Hits are given with their value; n = inactive; u = inconclusive; x = no result shown. A selection: hits, their analogues and other compounds. The true share with any hit is near 3%.

SMILES	IEC-6 tox	CSC inhib	aSyn 5UTR inh	SKKanGAS inh	KLF5 inh
CCCCN(C(=O)c1cc(S(=O)(=O)N2CCOCC2)ccc1Cl)c1c(N)n(CC(C)C)c(=O)[nH]c1=O	x	n	n	n	x
O=[N+]([O-])c1cccnc1N1CCC(c2cc(-c3ccc(Cl)cc3)n[nH]2)CC1	n	101	n	73	n
CCOc1ccc(N(CC(=O)NCc2ccc(F)cc2)C(=O)c2ccco2)cc1	n	x	n	n	n
COC(=O)c1cccc(NC(=O)CN2CCc3ccccc3C2)c1	n	n	n	n	n
Cc1noc(C)c1C(=O)NCc1ccccc1F	n	x	n	n	n
Oc1[nH]c2c(Cl)cc(Cl)cc2c1N=NC(=S)NCC1CCCO1 (centres undefined)	n	x	79.3	95.4	n
COc1cccc(C(=O)Nc2nnc(-c3cccs3)o2)c1	n	n	n	77.4	n
Oc1c(Cl)cc(Cl)cc1C=Nc1cc(C(F)(F)F)ccc1N1CCc2ccccc2C1	n	n	n	87	n
Cc1ccccc1C(=O)Nc1ccnn1C1CCN(C(=O)c2cnsn2)CC1	n	n	n	n	n
CCc1ccc(C2=NN(c3ccc(S(N)(=O)=O)cc3)C(c3ccc(F)cc3)C2)cc1 (centres undefined)	n	n	n	102	n
Cc1cccc(NC(=O)COc2coc(CN3CCN(c4ccccc4)CC3)cc2=O)c1C	x	n	n	n	x
CN1/C(=C\C(=O)c2cccnc2)C(C)(C)c2ccccc21	n	n	n	n	n
CC(C)(C)C(=O)/C=c1\[nH]c(=O)/c(=C\c2ccc(F)cc2)s1	n	n	n	n	n
COc1ccccc1N1CCN(C(=O)/C=C/c2c(Cl)nc3ccccn23)CC1	n	n	n	69	n
COc1ccc(Oc2nc(-c3ccccn3)ncc2OC)cc1	n	n	n	53.8	n
C=C(C)COc1ccc(-c2[nH]ncc2-c2ccc(OC)cc2)c(O)c1	n	u	n	74.8	n
CC(=O)Nc1ccc(NC(=O)C(C)Oc2ccc(Cl)cc2Cl)cc1 (centres undefined)	n	n	n	n	n
CCOc1ccc(C(Nc2cccnc2)c2cc(Cl)c3cccnc3c2O)cc1 (centres undefined)	n	n	67	x	n
CCCCNc1cc(F)nc(N)n1	n	n	n	n	n
COc1cc(/C=N/NC(=O)c2ccccc2O)ccc1OCC(=O)Nc1ccccc1	n	n	n	n	n
c1ccc(CN2CCN(c3nc4ccccc4c4ccccc34)CC2)cc1	n	n	n	76	n
Cc1cc(C)c(C)c(S(=O)(=O)N2CCC(C(=O)NNC(=O)c3ccccc3O)CC2)c1C	x	n	n	61	x
COc1cc(OC)c(C(=O)OCC(=O)NCCc2ccccc2)cc1OC	n	n	n	n	n
Nc1c(-c2ccccc2)c(CSc2nc3ccccc3[nH]2)nn1-c1cccc(Cl)c1	n	n	n	103	n
COc1cc(Nc2c3ccccc3nc3ccccc23)cc(OC)c1OC	n	n	n	n	n
SMILES	IEC-6 tox	CSC inhib	aSyn 5UTR inh	SKKanGAS inh	KLF5 inh
CN(C)Cc1ccccc1Sc1ccc2c(c1)CCCC2	x	n	104	n	x
COC(=O)Nc1ccc(S(=O)(=O)N2CCCCC2C(=O)O)cc1 (centres undefined)	n	n	n	n	n
O=C(Nc1ccon1)c1cccc(S(=O)(=O)N2CCCCC2)c1	n	n	n	n	n
O=C(Nc1cc2ccccc2oc1=O)c1ccccc1	n	n	74	n	n
CCOC(=O)C1CCN(C(=O)Cn2ncc3c([nH]c4ccccc43)c2=O)CC1	n	n	n	n	n
CCC1CCCCN1C(=O)c1cc(COc2ccc(-n3cncn3)cc2)on1 (centres undefined)	n	n	n	n	n
Cc1csc(N/N=C/c2ccccn2)n1	n	83	69	n	n
CC(=O)O[C@H]1C(=O)[C@]2(C)[C@H]([C@H](OC(=O)c3ccccc3)[C@]3(O)C[C@H](OC(=O)[C@H](O)[C@@H](NC(=O)c4ccccc4)c4ccccc4)C(C)=C1C3(C)C)[C@]1(OC(C)=O)CO[C@@H]1C[C@@H]2O	x	n	95	n	x
O=C(Nc1ccc(-c2nc3ccccc3s2)cc1)C1=COCCO1	n	n	94	n	n
Cc1cc(C)nc(NC(=O)/C=C/c2ccccc2Cl)n1	n	x	n	n	n
Cc1ccc(C(=O)NC(C)C2CC3CCC2C3)c(C)c1 (centres undefined)	n	n	n	n	n
COc1cccc(C(=O)Nc2nnc(-c3ccc(Cl)cc3)o2)c1	x	n	n	88.0	x
c1ccc(-c2csc3ncnc(N4CCc5ccccc5C4)c23)cc1	n	n	n	89	n
COc1ccc(-c2n[nH]c(C)c2-c2ccc(Cl)cc2)c(O)c1	n	n	n	68.3	n
COc1ccc2cc(C(=O)/C=C/c3cc(OC)c(O)c(OC)c3)ccc2c1	n	n	n	69	n
Cc1ccc(-c2nc3ccc(Cl)cc3c(=O)n2O)cc1	n	n	n	69.5	n
CC(=O)Nc1ccc(S(=O)(=O)Nc2cccc3cccnc23)cc1	n	n	n	n	n
C/C(=N\Nc1cc(C(F)(F)F)ccc1Cl)c1ccccc1O	n	77	n	n	n
Cc1ccc(N(CC(=O)NCC2CCCO2)S(=O)(=O)c2ccccc2)c(C)c1 (centres undefined)	n	n	n	n	n
COc1ccc(CCNc2nc(-c3ccccn3)cs2)cc1OC	n	n	n	75	n
C[C@@H]1CC=C[C@H]2[C@H]1C(=O)N(Cc1ccccc1)[C@H]2c1ccc2ccccc2c1	x	86	n	n	x
CCCCOc1cccc(C(=O)Nc2ccc(NC(=O)c3cccs3)cc2)c1	n	x	64	n	n
CCOC(=O)/C(=N/Nc1ccc(C)cc1)S(=O)(=O)c1ccc(Cl)cc1	n	n	n	n	n
Cc1ccc(-c2nc(NC(=O)c3nn(C)cc3[N+](=O)[O-])sc2C)cc1	n	x	99	n	n
COc1ccc(N(CC(=O)Nc2ccccc2F)S(=O)(=O)c2ccc(OC)c(OC)c2)cc1	n	n	n	n	n
SMILES	IEC-6 tox	CSC inhib	aSyn 5UTR inh	SKKanGAS inh	KLF5 inh
COc1ccc(C(=O)NNC(=O)c2ccc(F)c(S(=O)(=O)N3CCOCC3)c2)cc1	x	n	x	x	x
O=C(NNC(=O)c1cccc(S(=O)(=O)N2CCCCC2)c1)c1ccccc1	x	n	x	x	x
CC[C@H]1OC(=O)[C@H](C)[C@@H](O[C@H]2C[C@@](C)(OC)[C@@H](O)[C@H](C)O2)[C@H](C)[C@@H](O[C@@H]2O[C@H](C)C[C@H](N(C)C)[C@H]2O)[C@](C)(O)C[C@@H](C)CN(C)[C@H](C)[C@@H](O)[C@]1(C)O	x	n	n	110	x
COc1cccc(N(C(=O)c2snc(C(N)=O)c2N)C(C(=O)NCC2CCCO2)c2ccc3ncccc3c2)c1 (centres undefined)	n	x	n	n	n
O=c1c2ccc([N+](=O)[O-])c3cccc(c32)c2nc3ccccc3n12	n	n	79	n	n
O=c1c(Br)c(N2CCCC2)cnn1-c1ccccc1	n	n	n	n	n
CC(C)(C)OC(=O)NCc1ccc(NC(=O)c2nc[nH]c2C(=O)NCCN(CCNC(=O)c2[nH]cnc2C(=O)Nc2ccc(CNC(=O)OC(C)(C)C)cc2)CCNC(=O)c2[nH]cnc2C(=O)Nc2ccc(CNC(=O)OC(C)(C)C)cc2)cc1	x	n	x	x	x
CCCCCc1ccc(OCCCC[n+]2cccc(C)c2)c(CCCCC)c1	n	109.4	n	n	n
CC(Oc1ccc(Cl)cc1Cl)C(=O)Nc1ccc(S(=O)(=O)Nc2cnc3ccccc3n2)cc1 (centres undefined)	n	n	n	80	n
CCCCCCOc1ccc(OC(=O)c2ccncc2)cc1	n	95	n	n	n
O=C(N/N=C\C=C\c1ccc([N+](=O)[O-])o1)c1cccs1	n	n	n	91	n
COc1cnc(-c2ccccn2)nc1Oc1c(C)cccc1C	n	n	n	56.8	n
